# Values joined by “and” are separate entries in the source; they are usually repeats but may differ in a detail not shown here. Equal entries are not always repeated. Records with an inconclusive call do not appear. Active and inactive are the calls of the source. Unless noted, calls follow the shape of the dose curve; as a rule, active = well fitted curve in the direction sought with a large enough effect; inconclusive = small, poorly fitted or top-dose-only effect, or another doubt; inactive = no such curve, though single readings can be large; an effect the other way counts as inactive or inconclusive.
# Key:
# [1] = molecular target: Cytochrome P450 2C9 (Homo sapiens) (UniProt P11712); test: Cytochrome P450 family 2 subfamily C member 9 (CYP2C9) small molecule antagonists: luciferase biochemical (cell-free) qHTS assay (AID 1645842; active = well fitted curve in the direction sought with a large enough effect in the repeat runs; an effect the other way counts as inactive or inconclusive; also: nearly all actives have a fitted effect of over 55% in size)
# Cytochrome P450 2C9 (Homo sapiens), sequence (P11712 whole entry, looked up): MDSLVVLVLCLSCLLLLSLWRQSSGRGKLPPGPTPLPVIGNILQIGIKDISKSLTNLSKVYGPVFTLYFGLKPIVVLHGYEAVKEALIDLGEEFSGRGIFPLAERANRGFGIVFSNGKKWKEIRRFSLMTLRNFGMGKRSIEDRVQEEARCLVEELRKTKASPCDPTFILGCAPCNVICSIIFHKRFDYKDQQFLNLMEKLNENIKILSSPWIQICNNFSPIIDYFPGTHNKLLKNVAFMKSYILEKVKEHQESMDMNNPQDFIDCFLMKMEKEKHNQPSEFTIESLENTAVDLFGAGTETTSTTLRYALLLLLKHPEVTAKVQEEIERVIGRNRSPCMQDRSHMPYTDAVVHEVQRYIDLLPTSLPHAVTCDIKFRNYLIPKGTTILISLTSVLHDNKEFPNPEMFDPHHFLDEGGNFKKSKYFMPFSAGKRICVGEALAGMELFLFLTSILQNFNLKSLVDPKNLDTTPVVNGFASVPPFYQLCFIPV
# In short: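 Luminescence, after 20 min with luciferin detection reagent, reflected CYP2C9 turnover during a 1 h NADPH-driven reaction at 37C. Enzyme-substrate mix contained 0.4% bovine serum albumin and was preincubated with compound 10 min at room temperature.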
# [2] = Primary qHTS for inhibitors of nuclear receptor binding SET domain protein 2 (NSD2) in an isogenic RCH-ACV NSD2 p.E1099K mutant (9B) (AID 1645876); also: nearly all actives have a fitted effect of over 70% in size
# [3] = Primary qHTS for inhibitors of nuclear receptor binding SET domain protein 2 (NSD2) in an RCH-ACV wild type WT cells (2C) (AID 1645877); also: nearly all actives have a fitted effect of over 70% in size
# Potency is read from the fitted curve at half-maximal effect.
Structure (SMILES),Potency [1],Potency [2],Potency [3]
CNc1cccc(CCOc2ccc3c(c2)CN(CC(F)(F)F)C(=O)[C@H](CC(=O)O)C3)n1,inactive,inactive,inactive
CCN(Cc1ccccc1)C(=O)Cn1c(=O)n(C)c2cnc(-c3ccccc3)nc21,19 µM (active),inactive,inactive
C=CC(=O)N1CCC[C@@H](n2nc(-c3cccc(C(=O)Nc4ccc(C(C)C)c(C)c4)c3)c3c(N)ncnc32)C1,8.49 µM (active),8.17 µM (active),9.16 µM (active)
NC(=O)N1CCC(CC(=O)N2CCC(C3c4ncc(Br)cc4CCc4cc(Cl)cc(Br)c43)CC2)CC1 (stereo not given),12 µM (active),7.28 µM (active),6.49 µM (active)
COc1cc2nc(C3CC3)nc(N3CCN(c4ccccc4OC)CC3)c2cc1OC,13.5 µM (active),16.3 µM (active),12.9 µM (active)
O=C(c1ccc(OC(F)F)c(C#Cc2ccccn2)c1)N1Cc2cccnc2C1,inactive,inactive,inactive
CCOc1ccc(CCNC(=O)c2cc3sc(Cl)cc3n2C)cc1OCC,2.39 µM (active),inactive,inactive
Cc1cc(-c2cc(OC(=O)c3ccccc3)ccc2Cl)cc2nnc(Nc3ccc(OCCN4CCCC4)cc3)nc12,inactive,12.9 µM (active),7.96 µM (active)
C=CC(=O)Nc1cccc(Nc2nc(Nc3ccc(NC4CN(CCF)C4)cc3OC)ncc2C(F)(F)F)c1,0.268 µM (active),4.59 µM (active) and 5.9 µM (active),4.09 µM (active) and 6.61 µM (active)
COC(=O)C(Cc1ccc(OCCn2c(=O)sc3cc(C(=O)c4ccccc4)ccc32)cc1)C(=O)OC,2.13 µM (active),inactive,inactive
